Measurements as given in PubChem BioAssay (NCATS).
Inconclusive results are not listed. Calls of active or inactive are those of the source. Unless noted, calls follow the shape of the dose curve; as a rule, active = well fitted curve in either direction with a large enough effect (not every such curve was filed as active); inconclusive = small, poorly fitted or top-dose-only effect, or another doubt; inactive = flat fitted curve, though single readings scatter.

Legend:
[1] = target: Lysosomal acid glucosylceramidase (Homo sapiens) (UniProt P04062); experiment: Glucocerebrosidase-p2 (AID 348; in the data active = potency below about 10 µM; also: potency is read from the fitted curve at half-maximal effect); settings: purified GBA, blue fluorogenic substrate, 40 min
Outline: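 Normal human glucocerebrosidase (0.2 nM) with blue fluorogenic substrate (80 uM final) in citrate/phosphate pH 5.9 with 10mM sodium taurocholate, 0.01% tween-20; 40 min RT, NaOH/glycine stop; fluorescence Ex 365/Em 440; AC50 from a titration from 0.6 nM upwards.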

[2] = AP1 Signaling Pathway (AID 357); settings: ME-180 AP-1-bla reporter, EGF-induced, beta-lactamase ratio, 5 h; at 7.69 µM (top of the series) unless noted;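 also: ME-180 reporter cells stimulated with EGF at its EC50 level; % is scaled to controls: 0 for no effect and ±100 for the full control effect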
Outline: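 Modulation of EGF-driven AP-1 transcription was assessed with a beta-lactamase reporter in ME-180 cells. Compound and EC50 EGF were co-incubated 5 hours at 37 °C before 2.5-hour CCF4 loading at room temperature and dual-emission reading.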

[3] = NFAT Signaling Pathway (AID 444); settings: Jurkat NFAT-bla M1, carbachol, beta-lactamase ratio, 5 h; at 7.69 µM (top of the series) unless noted;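 also: carbachol stimulus at about its EC50 of 1 µM final; % is scaled to controls: 0 for no effect and ±100 for the full control effect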
Outline: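 Read-out: CCF4 FRET ratio (460 nm/530 nm) after 1 h RT dye loading, used for %activity and AC50 from titration series. Cells: Jurkat NFAT-β-lactamase/M1 line, treated with compound plus 1 uM carbachol for 5 h, 37 °C.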

[4] = Stat Signaling Pathway (AID 446); settings: ME-180 (cervical carcinoma) SIE beta-lactamase reporter, IL-6 stimulated, 5 h; at 7.69 µM (top of the series) unless noted;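 also: ME-180 cervical cancer cells given 40 pM IL-6 alongside compound; SIE-controlled beta-lactamase reporter measured as 460/530 nm FRET emission ratio; % is scaled to controls: 0 for no effect and ±100 for the full control effect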
Outline: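 Emission at 460 and 530 nm (excitation 405 nm) reports SIE-controlled beta-lactamase in ME-180 cells. Cells received compound with 40 pM IL-6 for 5 hrs at 37 C; data scaled between 300 pM IL-6 and 125 nM JAK-inhibitor controls.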

[5] = target: Glucocorticoid receptor (Homo sapiens) (UniProt P04150); experiment: GR-EFC Redistribution (AID 451; calls by dose curve; also: potency is read from the fitted curve at half-maximal effect); settings: CHO-K1 GR-EFC translocation, beta-gal luminescence, 2 h
Outline: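 Translocation of GR-ED fusion to nuclear EA restores b-gal, read by luminescence after 1 h room-temperature detection. Engineered CHO-K1 biosensor cells, 1,000/well, exposed 2 h at 37 C to titrations up to 46 uM final.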

[6] = target: Mitogen-activated protein kinase 10 (Mus musculus) (UniProt Q61831); experiment: JNK3 AlphaScreen Assay (AID 530); settings: JNK3 lysate, c-Jun phosphorylation; series mostly up to 57.1 µM;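 also: kinase came from lysate of stimulated human HepG2 cells; signal reports phosphorylation of biotinylated GST-cJun 1-79 at Ser73 with 10 µM ATP; % is scaled to controls: 0 for no effect and ±100 for the full control effect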
Outline: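 Kinase buffer: 20 mM Tris-HCl pH 7.6, 10 mM MgCl2, 1 mM DTT, 0.1 mM Na3VO4, 0.01% Tween-20; ATP 10 uM. Substrate biotin-GST-cJun(1-79), enzyme from activated HepG2 lysates. Detection by Ser73 phospho-antibody AlphaScreen.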

[7] = target: 3',5'-cyclic-AMP phosphodiesterase 4B (Homo sapiens) (UniProt Q07343); experiment: qHTS Assay for Inhibitors of PDE-IV (AID 607; active = well fitted activation curve with a large enough effect in the main read-out, with a control signal flat, not every such curve was filed as active; also: % of control where 0% means no effect); settings: HEK293 ACTOne CNG channel cells, membrane potential fluorescence; series mostly up to 22.9 µM
Outline: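 The readout is membrane depolarisation from a cAMP-sensing CNG channel, detected with a potential dye at ex 535/em 590. Cells were HEK293-derived (endogenous PDE-IV) at 1000 cells/well, titrated up to 22.9 uM final.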

[8] = qHTS Assay for Lipid Storage Modulators (AID 1519; calls by dose curve); settings: Drosophila S3 cells, BODIPY lipid droplet/cell ratio, laser cytometry, cells loaded with oleic acid; for activity change, negative = inhibition: at 57.5 µM (top of the series)
Outline: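 Cells seeded at 5,000 per well were treated with compounds over a concentration series and loaded with oleic acid (400 uM, as added). Lipid droplet fluorescence (488 nm excitation, 500-530 nm channel) was read by laser-scanning cytometry and normalized to 20 uM Triacsin C.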

[9] = Primary qHTS for small molecule stabilizers of the endoplasmic reticulum resident proteome: Secreted ER Calcium Modulated Protein (SERCaMP) assay (AID 1508630; active = well fitted curve in the direction sought with a large enough effect; an effect the other way counts as inactive or inconclusive; also: % is scaled to controls: 0 for no effect and ±100 for the full control effect); settings: SH-SY5Y GLuc-SERCaMP (Gaussia luciferase released on ER calcium loss) secretion, thapsigargin, luminescence; series mostly up to 38.4 µM
Outline: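 The SH-SY5Y reporter protocol was run at 3 concentrations up to 38.3 uM (primary) or 11 concentrations (follow-up): 16 h compound, 100 nM thapsigargin for 4 h, then extracellular luciferase luminescence.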

[10] = target: Cytochrome P450 1A2 (Homo sapiens) (UniProt P05177); experiment: p450-cyp1a2 (AID 410; calls by dose curve; also: potency is read from the fitted curve at half-maximal effect;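 as to activity change, negative = inhibition: -100% = full effect of reference inhibitor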); settings: recombinant CYP1A2, luciferin-ME demethylation, luminescence; series mostly up to 57 µM
Outline: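 Read-out is luminescence from luciferin produced by CYP1A2 demethylation of Luciferin-ME (100uM, at Km). Detection reagent stopped the 60 min NADPH-dependent reaction; signals were normalized to 57 uM furafylline.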

[11] = target: Cytochrome P450 3A4 (Homo sapiens) (UniProt P08684); experiment: qHTS Assay for Activators of Cytochrome P450 3A4 (AID 885; active = well fitted curve in the direction sought with a large enough effect; an effect the other way counts as inactive or inconclusive; also: nearly all actives have a fitted effect of over 65% in size; also: potency is read from the fitted curve at half-maximal effect); settings: recombinant CYP3A4, Luciferin-PPXE luminescence, 60 min; series mostly up to 57.1 µM
Outline: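 Activators are scored by enhanced luminescence from CYP3A4 conversion of luciferin-PPXE (25uM, equal to KM) to luciferin, after 60 min at RT with an NADPH-regenerating system.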

[12] = target: Cytochrome P450 2D6 (Homo sapiens) (UniProt P10635); experiment: qHTS Assay for Inhibitors and Substrates of Cytochrome P450 2D6 (AID 891; active = well fitted curve in the direction sought with a large enough effect; an effect the other way counts as inactive or inconclusive; also: potency is read from the fitted curve at half-maximal effect; nearly all actives have a fitted effect of over 60% in size); settings: recombinant CYP2D6, luciferin-ME EGE luminescence; series mostly up to 57.1 µM
Outline: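 Luminescent read-out of luciferin formed by 5 nM human CYP2D6 demethylating 30 uM Luciferin-ME EGE (Km level) over 60 min at room temperature after NADPH regeneration addition. Data normalized to full inhibition by 1.43 uM quinidine.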

[13] = target: Glucocorticoid receptor (Homo sapiens) (UniProt P04150); experiment: GR-GFP Redistribution (AID 450;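 active = compounds whose dose series gives a full or clear partial fitted curve of increased nuclear translocation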; also: potency is read from the fitted curve at half-maximal effect); settings: U2OS GR-GFP nuclear translocation, laser cytometry, 2 h
[14] = Confirmation and Secondary Assay for Modulators of Hemoglobin Beta Chain Splicing at IVS2 654 locus (AID 910; active = well fitted curve in the direction sought with a large enough effect; an effect the other way counts as inactive or inconclusive;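 also: HeLa cells stably carrying EGFP split by mutant beta-globin IVS2-654 intron; per-well total GFP intensity by laser scanning cytometry after 2-day treatment; % of control where 0% means no effect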); settings: HeLa EGFP-654 splicing reporter, GFP fluorescence, 48 h; series mostly up to 38.3 µM
Outline: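 Readout: per-well total peak green fluorescence (488 nm ex, 500–520 nm em) from objects 5–250 µm, reflecting correct splicing of an EGFP-654 reporter. Compounds were applied for 2 days at 37 °C to overnight-plated HeLa EGFP-654 cells; controls were DMSO and 500 nM IVS2-654 PNA.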

[15] = Confirmation and Secondary Assay for Modulators of Hemoglobin Beta Chain Splicing at IVS2 705 locus (AID 930; active = well fitted curve in the direction sought with a large enough effect; an effect the other way counts as inactive or inconclusive;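 also: HeLa cells stably expressing the EGFP-705 splicing reporter; GFP fluorescence per well restored by corrected splicing of the IVS2-705 intron in EGFP; % of control where 0% means no effect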); settings: HeLa EGFP-705 splicing reporter, GFP fluorescence, 48 h; series mostly up to 38.3 µM
Outline: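 Splice-correction reporter: EGFP cDNA split by beta-globin intron 2 bearing the 705 mutation, stably in HeLa. Compound incubation 2 days, 37C; fluorescent objects 5-250 µm summed per well.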

[16] = target: Ubiquitin carboxyl-terminal hydrolase 1 (Homo sapiens) (UniProt O94782); experiment: Inhibitors of USP1/UAF1: Pilot qHTS (AID 504865; active = well fitted curve in the direction sought with a large enough effect; an effect the other way counts as inactive or inconclusive;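 also: rhodamine fluorescence freed from ubiquitin-rhodamine substrate followed over time; top concentration of the series differs between compounds; % is scaled to controls: 0 for no effect and ±100 for the full control effect; nearly all actives have a fitted effect of over 35% in size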); settings: purified USP1/UAF1, Ub-rhodamine cleavage fluorescence; series mostly up to 54.9 µM
Outline: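 USP1/UAF1 complex at 1 nM preincubated 15 min at room temperature with compound, then Ub-Rho substrate added at 150 nM final. Fluorescence (480/540 nm) read kinetically in 50 mM HEPES pH 7.8, 0.5 mM EDTA, 1 mM TCEP, 0.1 mg/ml BSA, 0.01% Tween-20.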

[17] = measured here: cell count channel max response
[18] = measured here: lipid channel max response

Cytochrome P450 3A4 (Homo sapiens), sequence (P08684 whole entry, looked up): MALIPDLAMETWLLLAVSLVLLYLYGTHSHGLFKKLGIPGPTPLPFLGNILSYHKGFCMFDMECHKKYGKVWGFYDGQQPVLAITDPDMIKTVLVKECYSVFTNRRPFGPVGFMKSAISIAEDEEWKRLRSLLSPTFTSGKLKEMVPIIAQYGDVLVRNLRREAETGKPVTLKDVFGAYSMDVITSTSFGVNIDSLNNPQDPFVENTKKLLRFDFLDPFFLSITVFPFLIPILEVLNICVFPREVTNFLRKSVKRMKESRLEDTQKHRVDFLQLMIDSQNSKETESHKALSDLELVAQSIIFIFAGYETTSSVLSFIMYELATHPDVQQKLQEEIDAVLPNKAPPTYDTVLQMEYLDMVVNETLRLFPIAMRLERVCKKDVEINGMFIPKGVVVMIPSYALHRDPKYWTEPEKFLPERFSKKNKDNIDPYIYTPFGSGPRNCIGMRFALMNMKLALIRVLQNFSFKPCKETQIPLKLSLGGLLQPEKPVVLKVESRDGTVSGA
Glucocorticoid receptor (Homo sapiens), sequence (P04150 whole entry, looked up, the tested form may be a part): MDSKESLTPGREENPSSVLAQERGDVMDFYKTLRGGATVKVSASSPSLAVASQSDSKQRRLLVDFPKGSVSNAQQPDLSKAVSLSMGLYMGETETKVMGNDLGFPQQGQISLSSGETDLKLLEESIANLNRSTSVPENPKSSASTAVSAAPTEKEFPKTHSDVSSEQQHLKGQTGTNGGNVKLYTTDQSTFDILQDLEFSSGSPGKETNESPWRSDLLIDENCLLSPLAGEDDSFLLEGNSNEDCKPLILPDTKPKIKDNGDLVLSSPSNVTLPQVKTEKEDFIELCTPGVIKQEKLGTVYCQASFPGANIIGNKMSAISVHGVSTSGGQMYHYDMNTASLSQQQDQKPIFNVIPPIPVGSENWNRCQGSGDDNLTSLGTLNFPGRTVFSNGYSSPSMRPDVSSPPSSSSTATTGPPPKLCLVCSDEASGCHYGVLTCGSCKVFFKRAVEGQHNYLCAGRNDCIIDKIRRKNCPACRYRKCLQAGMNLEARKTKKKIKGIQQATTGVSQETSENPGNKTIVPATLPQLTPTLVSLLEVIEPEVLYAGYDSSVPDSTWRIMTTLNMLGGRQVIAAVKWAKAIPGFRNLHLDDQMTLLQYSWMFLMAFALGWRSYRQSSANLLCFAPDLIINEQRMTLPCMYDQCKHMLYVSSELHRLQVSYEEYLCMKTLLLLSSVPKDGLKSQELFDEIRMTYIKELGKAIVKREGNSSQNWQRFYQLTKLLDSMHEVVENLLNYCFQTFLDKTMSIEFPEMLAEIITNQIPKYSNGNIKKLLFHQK
Cytochrome P450 1A2 (Homo sapiens), sequence (P05177 whole entry, looked up): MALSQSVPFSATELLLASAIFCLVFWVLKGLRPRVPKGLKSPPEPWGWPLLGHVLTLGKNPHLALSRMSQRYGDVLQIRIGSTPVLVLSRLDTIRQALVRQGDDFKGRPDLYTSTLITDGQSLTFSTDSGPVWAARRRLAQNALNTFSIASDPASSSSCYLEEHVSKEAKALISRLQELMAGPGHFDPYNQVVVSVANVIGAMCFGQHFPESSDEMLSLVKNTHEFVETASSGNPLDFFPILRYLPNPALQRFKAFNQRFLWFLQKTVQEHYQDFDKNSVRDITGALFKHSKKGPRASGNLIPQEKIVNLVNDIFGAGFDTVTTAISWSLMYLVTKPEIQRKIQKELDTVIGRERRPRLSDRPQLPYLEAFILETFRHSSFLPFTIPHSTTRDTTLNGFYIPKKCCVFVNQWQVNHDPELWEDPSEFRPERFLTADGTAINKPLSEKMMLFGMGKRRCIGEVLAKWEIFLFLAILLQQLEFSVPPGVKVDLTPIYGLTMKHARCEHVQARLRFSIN
3',5'-cyclic-AMP phosphodiesterase 4B (Homo sapiens), sequence (Q07343 whole entry, looked up): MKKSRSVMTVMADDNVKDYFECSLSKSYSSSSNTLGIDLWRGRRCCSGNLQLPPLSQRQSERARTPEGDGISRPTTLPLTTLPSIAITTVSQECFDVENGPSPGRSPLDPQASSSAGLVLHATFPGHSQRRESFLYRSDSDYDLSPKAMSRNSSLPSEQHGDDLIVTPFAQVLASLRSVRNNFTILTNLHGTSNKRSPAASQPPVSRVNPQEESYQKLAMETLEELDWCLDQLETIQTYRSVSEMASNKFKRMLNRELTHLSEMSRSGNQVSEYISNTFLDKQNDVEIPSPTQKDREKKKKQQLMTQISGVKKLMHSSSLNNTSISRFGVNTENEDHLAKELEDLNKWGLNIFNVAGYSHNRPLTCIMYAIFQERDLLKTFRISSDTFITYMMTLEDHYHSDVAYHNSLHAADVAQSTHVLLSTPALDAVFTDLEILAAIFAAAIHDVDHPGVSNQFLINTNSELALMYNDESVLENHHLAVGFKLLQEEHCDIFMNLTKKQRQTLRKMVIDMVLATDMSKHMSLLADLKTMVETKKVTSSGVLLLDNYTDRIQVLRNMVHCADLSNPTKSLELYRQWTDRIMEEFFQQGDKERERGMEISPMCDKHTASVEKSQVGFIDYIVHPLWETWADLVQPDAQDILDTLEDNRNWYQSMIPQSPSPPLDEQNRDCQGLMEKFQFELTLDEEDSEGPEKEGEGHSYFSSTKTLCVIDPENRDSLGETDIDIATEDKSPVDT
Lysosomal acid glucosylceramidase (Homo sapiens), sequence (P04062 whole entry, looked up): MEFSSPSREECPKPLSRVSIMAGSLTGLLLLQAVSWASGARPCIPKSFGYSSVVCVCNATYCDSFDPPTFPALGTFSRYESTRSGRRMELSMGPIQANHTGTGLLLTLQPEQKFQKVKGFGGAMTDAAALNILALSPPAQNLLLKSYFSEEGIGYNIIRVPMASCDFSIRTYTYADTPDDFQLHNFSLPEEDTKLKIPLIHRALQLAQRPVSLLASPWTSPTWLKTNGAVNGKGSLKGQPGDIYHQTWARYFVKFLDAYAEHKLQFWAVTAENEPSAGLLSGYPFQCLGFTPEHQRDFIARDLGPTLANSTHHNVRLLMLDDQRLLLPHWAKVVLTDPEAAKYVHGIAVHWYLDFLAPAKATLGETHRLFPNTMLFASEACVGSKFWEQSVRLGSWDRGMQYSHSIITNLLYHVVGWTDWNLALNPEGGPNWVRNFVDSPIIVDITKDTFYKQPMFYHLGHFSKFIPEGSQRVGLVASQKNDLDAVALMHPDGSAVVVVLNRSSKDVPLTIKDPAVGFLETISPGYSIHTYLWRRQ
Ubiquitin carboxyl-terminal hydrolase 1 (Homo sapiens), sequence (O94782 whole entry, looked up): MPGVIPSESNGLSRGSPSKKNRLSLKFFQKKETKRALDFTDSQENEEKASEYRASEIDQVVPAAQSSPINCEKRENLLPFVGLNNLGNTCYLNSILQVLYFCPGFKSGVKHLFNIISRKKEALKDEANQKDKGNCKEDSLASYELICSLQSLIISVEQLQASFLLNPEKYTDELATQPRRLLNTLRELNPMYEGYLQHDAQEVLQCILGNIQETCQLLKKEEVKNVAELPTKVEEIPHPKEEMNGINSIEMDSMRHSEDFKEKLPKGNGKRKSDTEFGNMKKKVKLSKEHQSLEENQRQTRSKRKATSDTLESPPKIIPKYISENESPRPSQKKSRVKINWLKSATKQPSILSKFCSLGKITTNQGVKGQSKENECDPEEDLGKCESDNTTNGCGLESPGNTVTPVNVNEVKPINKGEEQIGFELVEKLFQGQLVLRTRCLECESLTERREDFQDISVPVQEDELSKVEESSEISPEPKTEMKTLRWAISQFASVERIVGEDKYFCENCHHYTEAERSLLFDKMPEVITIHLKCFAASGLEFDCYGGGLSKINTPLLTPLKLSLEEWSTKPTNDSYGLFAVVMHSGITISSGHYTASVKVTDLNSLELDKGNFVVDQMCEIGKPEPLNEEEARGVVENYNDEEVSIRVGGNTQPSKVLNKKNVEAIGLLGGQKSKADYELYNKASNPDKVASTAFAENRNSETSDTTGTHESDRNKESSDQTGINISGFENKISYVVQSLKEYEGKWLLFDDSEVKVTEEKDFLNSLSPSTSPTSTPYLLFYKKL
Cytochrome P450 2D6 (Homo sapiens), sequence (P10635 whole entry, looked up): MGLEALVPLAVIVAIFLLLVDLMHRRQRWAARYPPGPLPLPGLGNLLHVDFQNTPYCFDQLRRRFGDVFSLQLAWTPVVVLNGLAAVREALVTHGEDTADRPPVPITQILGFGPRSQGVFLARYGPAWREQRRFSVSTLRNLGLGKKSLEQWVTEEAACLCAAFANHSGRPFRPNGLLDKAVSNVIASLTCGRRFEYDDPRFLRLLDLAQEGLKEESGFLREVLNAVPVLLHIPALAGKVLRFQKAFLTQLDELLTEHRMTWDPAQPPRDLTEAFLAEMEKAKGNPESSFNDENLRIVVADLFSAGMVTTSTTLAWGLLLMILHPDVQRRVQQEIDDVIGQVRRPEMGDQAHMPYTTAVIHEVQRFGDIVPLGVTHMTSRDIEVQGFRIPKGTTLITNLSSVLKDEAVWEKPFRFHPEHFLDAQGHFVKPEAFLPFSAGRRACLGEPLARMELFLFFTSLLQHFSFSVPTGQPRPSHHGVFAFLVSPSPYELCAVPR

COC(=O)N1CCC2(CC1)CN(c1cccc(-c3ccccc3)c1)C2
29.4%: max response [8, 18]
inactive: Potency [1] > 11.4 µM | activity change, negative = inhibition [2] -12.5% | activity change, negative = inhibition [3] -3.27% | activity, negative = inhibition [4] 4.85% | Potency [5] > 46 µM | outcome [6] | Potency [7] | activity change, negative = inhibition [8] 4.36% | Potency [9]
23.2%: max response [8, 17]

Cn1cccc1C(=O)N1CCC[C@@]2(CCN(Cc3ccccc3)C2)C1
9.58%: max response [8, 18]
inactive: Potency [1] > 11.4 µM | activity change, negative = inhibition [2] -8.23% | activity change, negative = inhibition [3] -14.1% | Potency [5] > 46 µM | outcome [6] | Potency [7] | Potency [11] | activity change, negative = inhibition [8] 3.81% | Potency [9]
5.36%: max response [8, 17]
active: Potency [10] 10 µM | Potency [12] 2 µM

CS(=O)(=O)N1CCC[C@@]2(CCN(Cc3ccccc3)C2)C1
2.42%: max response [8, 17]
inactive: Potency [1] > 11.4 µM | activity change, negative = inhibition [2] 0.761% | activity change, negative = inhibition [3] 1.85% | activity, negative = inhibition [4] 23.6% | Potency [5] > 46 µM | outcome [6] | Potency [7] | activity change, negative = inhibition [8] 2.55% | Potency [9]
7.6%: max response [8, 18]

Cc1noc(C)c1C(=O)N1CCC2(CCCN(c3ccccc3)C2)CC1
inactive: Potency [1] > 11.4 µM | activity change, negative = inhibition [2] -12.1% | Potency [10] | activity, negative = inhibition [4] -1.28% | Potency [5] > 46 µM | outcome [6] | Potency [7] | Potency [11] | activity change, negative = inhibition [8] -0.946% | Potency [9]
9.27%: max response [8, 18]
8.91%: max response [8, 17]

CC(=O)N1CCC2(CC1)CN(C(c1ccccc1)c1ccccc1)C2
inactive: Potency [1] > 11.4 µM | activity change, negative = inhibition [2] 14.1% | Potency [10] | activity, negative = inhibition [4] -8.55% | Potency [5] > 46 µM | outcome [6] | Potency [7] | activity change, negative = inhibition [8] 1.46% | Potency [9]
21%: max response [8, 18]
13.6%: max response [8, 17]
active: Potency [11] 15.8 µM

COCC(=O)N1CCC2(CCCN(Cc3cc(C(F)(F)F)cc(C(F)(F)F)c3)C2)CC1
26.3%: max response [8, 17]
inactive: Potency [1] > 11.4 µM | activity change, negative = inhibition [2] -15.5% | activity change, negative = inhibition [3] -0.717% | activity, negative = inhibition [4] 3.96% | outcome [6] | Potency [7] | Potency [11] | activity change, negative = inhibition [8] -0.278% | Potency [9]
28.3%: max response [8, 18]

CN(C)Cc1ccccc1-c1nccc(N(C)C)n1
4.56%: max response [8, 17]
inactive: Potency [1] > 11.4 µM | activity change, negative = inhibition [2] 23.3% | activity change, negative = inhibition [3] -0.313% | activity, negative = inhibition [4] 10.1% | Potency [13] > 46 µM | Potency [5] > 46 µM | outcome [6] | Potency [7] | Potency [11] | outcome [14] | outcome [15] | activity change, negative = inhibition [8] 2.35% | Potency [16] | Potency [9]
7.89%: max response [8, 18]

COc1ccc(C(=O)N2CCC3(CC2)CN(C(=O)Nc2cccc(C#N)c2)C3)cc1
inactive: Potency [1] > 11.4 µM | activity change, negative = inhibition [2] -3.72% | Potency [10] | activity change, negative = inhibition [3] 16.2% | Potency [5] > 46 µM | outcome [6] | Potency [7] | Potency [11] | activity change, negative = inhibition [8] 6.5% | Potency [9]
18.3%: max response [8, 18]
13.9%: max response [8, 17]
